“And” between values parts separate entries of the source, which are not always exact repeats. Equal entries are not always repeated. About 2,000 (36%) of roughly 5,500 compounds were called active. About 18% were inconclusive and are not listed. Rule as the data show it: active = normalized growth mostly below about 0.91 (no sharp cut-off); inconclusive = no clear call, values can overlap the other calls; inactive = mostly above about 0.92. The list shows a part of the results.
Assay: chemical genetic growth profiling, strain panel (AID 1159580);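 also: tested at 20 µM; growth read once vehicle control cultures reached saturation at 30 °C; 1 = growth at the plate median or of vehicle wells; lower values mean less growth of the strain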
Conditions: growth OD
[1] = S. cerevisiae deletion strains, locus YAL013W, strain DEP1, stronger effect = lower value
[2] = S. cerevisiae deletion strains, locus YBR229C, strain ROT2, stronger effect = lower value
[3] = S. cerevisiae deletion strains, locus YDL101C, strain DUN1, stronger effect = lower value
[4] = S. cerevisiae deletion strains, locus YDR150W, strain NUM1, stronger effect = lower value
[5] = S. cerevisiae deletion strains, locus YEL061C, strain CIN8, stronger effect = lower value
[6] = S. cerevisiae deletion strains, locus YGR078C, strain PAC10, stronger effect = lower value
[7] = S. cerevisiae deletion strains, locus YGR229C, strain SMI1, stronger effect = lower value
[8] = S. cerevisiae deletion strains, locus YHR030C, strain SLT2, stronger effect = lower value
[9] = S. cerevisiae deletion strains, locus YJR043C, strain POL32, stronger effect = lower value
[10] = S. cerevisiae deletion strains, locus YJR075W, strain HOC1, stronger effect = lower value
[11] = S. cerevisiae deletion strains, locus YKL190W, strain CNB1, stronger effect = lower value
[12] = S. cerevisiae deletion strains, locus YLR039C, strain RIC1, stronger effect = lower value
[13] = S. cerevisiae deletion strains, locus YLR262C, strain YPT6, stronger effect = lower value
[14] = S. cerevisiae deletion strains, locus YMR263W, strain SAP30, stronger effect = lower value
[15] = S. cerevisiae deletion strains, locus YMR307W, strain GAS1, stronger effect = lower value
[16] = S. cerevisiae deletion strains, locus YNL153C, strain GIM3, stronger effect = lower value
[17] = S. cerevisiae deletion strains, locus YNL322C, strain KRE1, stronger effect = lower value
[18] = S. cerevisiae deletion strains, locus YPL055C, strain LGE1, stronger effect = lower value
[19] = S. cerevisiae deletion strains, locus YPL241C, strain CIN2, stronger effect = lower value

Measured: normalized growth

CNCCc1ccccn1
inactive: [1] 1.01 | S. cerevisiae deletion strains, locus YBR021W, strain FUR4, stronger effect = lower value 1.02 | [2] 1.01 | S. cerevisiae deletion strains, locus YCL029C, strain bik1, stronger effect = lower value 1.04 | S. cerevisiae deletion strains, locus YDL035C, strain GPR1, stronger effect = lower value 0.992 | S. cerevisiae deletion strains, locus YDL074C, strain BRE1, stronger effect = lower value 1.03 | [3] 1.01 | S. cerevisiae deletion strains, locus YDL134C, strain PPH21, stronger effect = lower value 1.01 | S. cerevisiae deletion strains, locus YDL185W, strain tfp1, stronger effect = lower value 1.02 | S. cerevisiae deletion strains, locus YDL192W, strain arf1, stronger effect = lower value 1.02 | S. cerevisiae deletion strains, locus YDR101C, strain arx1, stronger effect = lower value 1.01 | [4] 1.01 | S. cerevisiae deletion strains, locus YDR162C, strain NBP2, stronger effect = lower value 1.01 | S. cerevisiae deletion strains, locus YDR318W, strain mcm21, stronger effect = lower value 1.02 | S. cerevisiae deletion strains, locus YDR388W, stronger effect = lower value 1.01 | S. cerevisiae deletion strains, locus YDR502C, strain sam2, stronger effect = lower value 1.01 | [5] 1.01 | S. cerevisiae deletion strains, locus YER110C, stronger effect = lower value 1.02 | S. cerevisiae deletion strains, locus YER155C, strain BEM2, stronger effect = lower value 1 | S. cerevisiae deletion strains, locus YER167W, strain BCK2, stronger effect = lower value 1.01 | S. cerevisiae deletion strains, locus YGL078C, strain dbp3, stronger effect = lower value 1.01 | S. cerevisiae deletion strains, locus YGL086W, strain mad1, stronger effect = lower value 1 | S. cerevisiae deletion strains, locus YGL248W, strain PDE1, stronger effect = lower value 1 | [6] 1.03 | S. cerevisiae deletion strains, locus YGR135W, strain pre9, stronger effect = lower value 1.01 | [7] 1.02 | S. cerevisiae deletion strains, locus YGR252W, strain gcn5, stronger effect = lower value 0.958 | [8] 1.01 and 1.04 | S. cerevisiae deletion strains, locus YHR079C, strain IRE1 (second series), stronger effect = lower value 1.02 | S. cerevisiae deletion strains, locus YHR079C, strain IRE1, stronger effect = lower value 1.04 | S. cerevisiae deletion strains, locus YHR094C, strain hxt1, stronger effect = lower value 1.01 | S. cerevisiae deletion strains, locus YHR129C, strain ARP1, stronger effect = lower value 0.996 | S. cerevisiae deletion strains, locus YHR200W, strain rpn10, stronger effect = lower value 1.01 | S. cerevisiae deletion strains, locus YIL066C, strain RNR3, stronger effect = lower value 1.02 | S. cerevisiae deletion strains, locus YIL073C, strain SPO22, stronger effect = lower value 1.06 | S. cerevisiae deletion strains, locus YIL125W, strain kgd1, stronger effect = lower value 1 | S. cerevisiae deletion strains, locus YIR030C, strain dcg1, stronger effect = lower value 1.01 | S. cerevisiae deletion strains, locus YJL095W, strain BCK1, stronger effect = lower value 1.04 and 1.03 | S. cerevisiae deletion strains, locus YJL134W, strain LCB3, stronger effect = lower value 1 | S. cerevisiae deletion strains, locus YJL168C, strain set2, stronger effect = lower value 1.01 | S. cerevisiae deletion strains, locus YJL187C, strain SWE1 (second series), stronger effect = lower value 1.02 | [9] 1.02 | S. cerevisiae deletion strains, locus YJR066W, strain TOR1, stronger effect = lower value 0.978 | [10] 1.02 | S. cerevisiae deletion strains, locus YKL009W, strain mrt4, stronger effect = lower value 1.07 | S. cerevisiae deletion strains, locus YKL068W, stronger effect = lower value 1.01 | S. cerevisiae deletion strains, locus YKL085W, strain MDH1 (second series), stronger effect = lower value 1.01 | S. cerevisiae deletion strains, locus YKL085W, strain MDH1, stronger effect = lower value 1.01 | [11] 1.01 | S. cerevisiae deletion strains, locus YKR001C, strain vps1, stronger effect = lower value 1.01 | [12] 1.02 | S. cerevisiae deletion strains, locus YLR058C, strain SHM2, stronger effect = lower value 1.01 | S. cerevisiae deletion strains, locus YLR102C, strain apc9, stronger effect = lower value 1.02 | S. cerevisiae deletion strains, locus YLR113W, strain HOG1, stronger effect = lower value 1.03 | [13] 1.02 | S. cerevisiae deletion strains, locus YLR268W, strain sec22, stronger effect = lower value 1.04 | S. cerevisiae deletion strains, locus YLR330W, strain CHS5, stronger effect = lower value 1.01 | S. cerevisiae deletion strains, locus YLR342W, strain FKS1 (second series), stronger effect = lower value 1.02 | S. cerevisiae deletion strains, locus YLR371W, strain rom2, stronger effect = lower value 1.02 | S. cerevisiae deletion strains, locus YLR418C, strain cdc73, stronger effect = lower value 1.03 | S. cerevisiae deletion strains, locus YML016C, strain PPZ1, stronger effect = lower value 1 | S. cerevisiae deletion strains, locus YML032C, strain rad52, stronger effect = lower value 1.03 | S. cerevisiae deletion strains, locus YML124C, strain tub3, stronger effect = lower value 1.01 | S. cerevisiae deletion strains, locus YMR078C, strain ctf18, stronger effect = lower value 1.02 | S. cerevisiae deletion strains, locus YMR223W, strain ubp8, stronger effect = lower value 1.01 | [14] 1.03 | [15] 0.966 | S. cerevisiae deletion strains, locus YNL067W, strain RPL9B, stronger effect = lower value 1.02 | S. cerevisiae deletion strains, locus YNL128W, strain TEP1, stronger effect = lower value 1.01 | [16] 1.01 | S. cerevisiae deletion strains, locus YNL183C, strain NPR1, stronger effect = lower value 0.978 | S. cerevisiae deletion strains, locus YNL233W, strain BNI4, stronger effect = lower value 1.01 | S. cerevisiae deletion strains, locus YNL250W, strain rad50, stronger effect = lower value 1.03 | S. cerevisiae deletion strains, locus YNL271C, strain bni1, stronger effect = lower value 1.02 | S. cerevisiae deletion strains, locus YNL298W, strain CLA4, stronger effect = lower value 1.01 | S. cerevisiae deletion strains, locus YNL307C, strain MCK1, stronger effect = lower value 1.02 | [17] 1.01 | S. cerevisiae deletion strains, locus YNR052C, strain pop2, stronger effect = lower value 1.01 | S. cerevisiae deletion strains, locus YOL006C, strain TOP1, stronger effect = lower value 1.08 | S. cerevisiae deletion strains, locus YOL012C, strain htz1 0.922 | S. cerevisiae deletion strains, locus YOL147C, strain pex11, stronger effect = lower value 1.01 | S. cerevisiae deletion strains, locus YOR061W, strain CKA2, stronger effect = lower value 1.01 | S. cerevisiae deletion strains, locus YOR069W, strain VPS5, stronger effect = lower value 1.01 | S. cerevisiae deletion strains, locus YOR136W, strain idh2, stronger effect = lower value 1.01 | S. cerevisiae deletion strains, locus YOR144C, strain elg1, stronger effect = lower value 1.01 | S. cerevisiae deletion strains, locus YOR184W, strain ser1, stronger effect = lower value 1.02 | S. cerevisiae deletion strains, locus YOR231W, strain MKK1, stronger effect = lower value 1.02 | S. cerevisiae deletion strains, locus YOR316C, strain cot1, stronger effect = lower value 1.01 | [18] 1.04 | [19] 1.01 | S. cerevisiae deletion strains, locus YPL256C, strain CLN2, stronger effect = lower value 1.04 | S. cerevisiae deletion strains, locus YPR119W, strain clb2, stronger effect = lower value 1.01 | S. cerevisiae deletion strains, locus YPR141C, strain kar3, stronger effect = lower value 1.02 | S. cerevisiae deletion strains, locus YPR163C, strain tif3, stronger effect = lower value 1.02 | S. cerevisiae deletion strains, locus YPR167C, strain met16, stronger effect = lower value 1.01 | S. cerevisiae deletion strains, strain wtn01, stronger effect = lower value 1.01 | S. cerevisiae strains, strain wild type, stronger effect = lower value 1.01

Cc1ccc(C)c(NC(=S)N(CCc2ccccc2)CCc2ccccn2)c1
inactive: [1] 0.989 | [2] 0.983 | S. cerevisiae deletion strains, locus YCL061C, strain MRC1, stronger effect = lower value 1 | [3] 1.04 | [4] 0.99 | [5] 0.953 | [6] 0.996 | [7] 0.974 | [8] 0.978 | S. cerevisiae deletion strains, locus YHR087W, strain rtc3, stronger effect = lower value 0.958 | S. cerevisiae deletion strains, locus YJL187C, strain SWE1, stronger effect = lower value 0.989 | [9] 1.01 | [10] 0.999 | [11] 0.964 | S. cerevisiae deletion strains, locus YLR058C, strain SHM2 (second series), stronger effect = lower value 0.98 | S. cerevisiae deletion strains, locus YLR085C, strain ARP6, stronger effect = lower value 0.928 | [13] 0.853 | S. cerevisiae deletion strains, locus YML094W, strain GIM5, stronger effect = lower value 0.95 | S. cerevisiae deletion strains, locus YMR219W, strain ESC1, stronger effect = lower value 0.996 | [14] 0.985 | [16] 1.01 | S. cerevisiae deletion strains, locus YNL298W, strain CLA4 (second series), stronger effect = lower value 0.984 | [17] 0.974 | S. cerevisiae deletion strains, locus YNR030W, strain Alg12, stronger effect = lower value 0.988 | [18] 0.946 | [19] 1.03 | S. cerevisiae deletion strains, locus YPR135W, strain CTF4, stronger effect = lower value 0.942
active: [12] 0.606

C[N+](C)(C)CCOC(=O)CCC(=O)OCC[N+](C)(C)C
inactive: S. cerevisiae deletion strains, locus YAL040C, strain CLN3, stronger effect = lower value 0.988 | S. cerevisiae deletion strains, locus YCL061C, strain MRC1 (second series), stronger effect = lower value 1.01 | [4] 1.02 | S. cerevisiae deletion strains, locus YDR363W, strain ESC2, stronger effect = lower value 1.01 | S. cerevisiae deletion strains, locus YER002W, strain NOP16, stronger effect = lower value 1.01 | [7] 1.04 | [10] 0.992 | [14] 1 | [15] 1.03 | [16] 1.03 | S. cerevisiae deletion strains, locus YNL175C, strain NOP13, stronger effect = lower value 1.01 | S. cerevisiae deletion strains, locus YNL197C, strain WHI3, stronger effect = lower value 1.02 | S. cerevisiae deletion strains, locus YNL224C, strain SQS1, stronger effect = lower value 1.01 | [17] 0.992 | S. cerevisiae deletion strains, locus YOR083W, strain WHI5 (second series), stronger effect = lower value 1.02 | [19] 0.987
